Compound activity: PubChem BioAssay, The Scripps Research Institute Molecular Screening Center
Hits are enriched below; roughly 4.6% of the tested compounds scored in any of these assays.
ssDAF-12 act: activators of S. stercoralis DAF-12 nuclear receptor; HEK293 ssDAF-12/GRIP1 lit1-tk-luc reporter, luminescence; % of 3 µM dafachronic acid response; activation, % at 6.8 µM; 370,000 compounds, 1% hits;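 active means activation above the mean over all tested compounds plus 3 SD, cut at about 0.9% in these data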;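 further: 0% = DMSO-only wells and 100% = 3 µM delta7-dafachronic acid wells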
DAX1 inh-1: inhibitors of human orphan nuclear receptor DAX1 (NR0B1). 340,000 compounds, 0.99% hits. HEK293 Gal4-DAX1 luciferase reporter, luminescence. P51843. inhibition, % at 6.75 µM. AID 504766;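 active means inhibition above the mean over all tested compounds plus 3 SD, cut at about 4.2% in these data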;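 further: 0% = DAX1-transfected cells with DMSO and 100% = empty-vector control cells with DMSO; inhibition shows as a rise in luminescence from relieved DAX1 repression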
Wee1 degr inh: inhibitors of human Wee1 degradation; P30291; HeLa Luc-Wee1K328M stability, luciferase luminescence; 100% = proteasome inhibitor MG132 effect; reporter increase, % at 5 µM; 220,000 compounds, 1.2% hits; AID 1321;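 active means activation above the mean of all tested compounds plus 3 SD, set per screening run, cut at about 8.8% in these data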;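 further: cells exposed to compound for 20 h before luminescence read; 0% = DMSO alone and 100% = MG132 at 30 µM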
Target sequence (P30291 whole entry K328M): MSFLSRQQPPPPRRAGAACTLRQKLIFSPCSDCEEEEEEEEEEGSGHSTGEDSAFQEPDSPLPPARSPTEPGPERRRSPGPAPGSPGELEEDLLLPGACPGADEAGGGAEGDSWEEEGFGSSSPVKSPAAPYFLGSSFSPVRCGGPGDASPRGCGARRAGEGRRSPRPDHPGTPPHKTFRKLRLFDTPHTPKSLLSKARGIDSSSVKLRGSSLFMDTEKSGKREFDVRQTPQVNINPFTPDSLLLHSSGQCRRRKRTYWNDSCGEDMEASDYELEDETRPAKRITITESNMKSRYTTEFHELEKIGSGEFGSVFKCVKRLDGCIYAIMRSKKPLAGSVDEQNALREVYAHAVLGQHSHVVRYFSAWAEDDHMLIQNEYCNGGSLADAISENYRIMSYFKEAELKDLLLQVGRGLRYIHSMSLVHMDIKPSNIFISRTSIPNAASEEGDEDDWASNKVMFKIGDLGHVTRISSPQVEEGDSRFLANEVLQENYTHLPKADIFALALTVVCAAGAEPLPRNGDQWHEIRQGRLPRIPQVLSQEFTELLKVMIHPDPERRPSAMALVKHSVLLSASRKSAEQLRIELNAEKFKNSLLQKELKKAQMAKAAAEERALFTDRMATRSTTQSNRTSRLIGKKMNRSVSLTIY
hgDAF12 agonist: agonists of H. glycines DAF-12 nuclear receptor | AID 687014 | activation, % at 6.8 µM | HEK293 GAL4-hgDAF12 UAS-luciferase reporter, agonist luminescence; normalized to butyrate control | 370,000 compounds, 1.8% hits;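 active means activation above a cutoff set at the mean of all screened compounds plus 3 SD, cut at about 10% in these data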;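 further: 0% = DMSO wells and 100% = sodium butyrate wells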
hcDAF-12 act: activators of H. contortus DAF-12 nuclear receptor. HEK293 hcDAF-12 lit1-tk-luc reporter, luminescence; 0% DMSO, 100% Δ7-dafachronic acid. 370,000 compounds, 1.4% hits. activation, % at 6.8 µM;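 active means activation above the mean of all tested compounds plus 3 SD, cut at about 5.5% in these data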;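 further: 100% = response to 3 µM Δ7-dafachronic acid high control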
DAX1 inh-2: DAX1 (NR0B1) inhibition, primary screen | 370,000 compounds, 1.1% hits | inhibition, % at 6.8 µM | AID 652010 | HEK293T StAR-luciferase reporter, SF-1/DAX-1 repression relief;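 active means inhibition above the mean over all tested compounds plus 3 SD, cut at about 3.6% in these data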;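 further: 0% = DAX-1 cells with DMSO and 100% = cells lacking DAX-1 with DMSO; higher inhibition means more luminescence from relief of DAX-1 repression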
Wee1 stab conf: human Wee1 degradation inhibition, confirmation | HeLa Luc-Wee1K328M degradation, luminescence; vehicle 0%, proteasome-blocked wells 100% | shares compounds with Wee1 degr inh | 1,100 compounds, 4% hits | AID 1410 | activation, % at 5 µM; in the data active means activation above about 8.9%
Starred values were filed as active, the others as inactive; nt = no result shown.

SMILES	ssDAF-12 act	DAX1 inh-1	Wee1 degr inh	hgDAF12 agonist	hcDAF-12 act	DAX1 inh-2	Wee1 stab conf
O=C(CCn1c(=O)oc2ccccc21)NCCC1=CCCCC1	-2.2	-0.9	17.3*	2.4	-1.2	1.1	-1.0
O=C(CNCC1(N2CCOCC2)CCCCC1)Nc1ccc(Cl)cc1	-0.9	0.1	19.3*	-1.4	-1.4	0.1	0.1
Cc1cn([C@H]2C[C@H](O)[C@@H](CNCc3ccc(Oc4cc(-n5cccn5)ncn4)cc3)O2)c(=O)[nH]c1=O	-1.9	0.4	nt	2.5	-0.5	-0.1	nt
COc1ccccc1C(=O)n1ccc2ccc(-c3ccc4ccn(Cc5ccc(C#N)cc5)c4c3)cc21	-0.6	nt	nt	-0.6	1.0	-1.6	nt
CC(C)c1ccc(NC(=O)C2(C)Cc3c(-c4cccc(C(N)=O)c4)ccnc3O2)cc1 (configuration not stated)	-1.6	nt	nt	0.2	-1.7	-1.8	nt
CC1CCC2(CCC(=O)N2C[C@@H](O)c2ccccc2)CC1 (some centres not stated)	-0.9	nt	nt	-1.1	-0.2	nt	nt
c1ccc(C(Cc2nc(-c3cccnc3)no2)c2ccccc2)cc1	-1.7	0.1	0.4	-2.9	-2.8	-1.0	nt
COC(=O)[C@@]12CCCCN1[C@H](c1ccc(-c3ccc(F)cc3)cc1)[C@@H]1C(=O)N(C)C(=O)[C@@H]12	-1.6	0.1	nt	-1.1	-0.7	-0.2	nt
O=C(N=C1SCC(=O)N1c1ccccc1Cl)c1ccco1	-0.8	3.3	13.9*	8.2	2.1	1.3	4.8
C/C=C/C=C/C(=O)Nc1nccs1	-1.4	3.7	11.4*	3.1	-1.1	1.0	1.8
C[C@H](NC(=O)c1cc2cc(Cl)ccc2n1C)C(=O)N[C@@H](Cc1ccccc1)C(=O)O	-1.2	-0.2	nt	2.1	1.4	-0.2	nt
COc1cc(OC)c2c(=O)cc(-c3cccnc3)oc2c1	-1.7	-0.8	14.0*	0.8	0.6	-0.1	2.1
CCOC(=O)c1ccc2ncc(-c3ccccc3)nc2c1	-0.8	2.4	18.2*	3.9	0.4	4.3*	-1.1
CCOc1ccc(N2C(=O)C(C)CNC2=S)cc1 (configuration not stated)	-1.0	0.1	nt	0.8	-0.9	-1.0	nt
Cc1ccc(C)c(OCC(=O)OCc2csc(CC(=O)Nc3ccccc3C)n2)c1	-1.1	0.5	nt	0.8	1.1	0.5	nt
COc1ccccc1C1c2[nH]c3ccccc3c2CCN1Cc1cnc(C)s1 (configuration not stated)	0.6	-0.4	-2.3	-0.6	4.1	-0.2	nt
CCNC(=S)N1CCN(CC(=O)Nc2ccc(OC)cc2)CC1	-1.3	0.8	12.3*	-1.7	1.3	-1.0	-1.4
Cc1ccc2nc(NC(=O)CCn3c(=O)sc4ccccc43)sc2c1	-0.7	-0.3	1.8	0.4	1.6	-0.5	nt
CN1CCN(c2ncnc3c2cnn3-c2ccc(Cl)cc2)CC1	-0.9	0.6	13.4*	2.8	3.2	1.0	-7.2
CCOc1ccc(-c2ccc(SCC(=O)NC3CCCCC3)nn2)cc1	-0.5	2.0	nt	2.1	3.1	2.9	nt
COc1ccc(C(C(=O)Nc2ccc(C(C)C)cc2)N(Cc2ccco2)C(=O)CC2NC(=O)NC2=O)cc1 (configuration not stated)	-1.4	-0.5	15.8*	-0.5	0.5	-0.3	3.6
C#CCCCN([C@@H](CC(C)C)C(=O)OC)S(=O)(=O)c1ccc(F)cc1Br	-1.7	nt	nt	-1.1	3.9	-1.5	nt
COc1ccc(C2=CCCC2)c(OC)c1	-1.1	1.6	nt	-0.7	0.1	-0.6	nt
CCCCS(=O)(=O)/C=C\C=C/S(=O)(=O)CCCC	nt	-3.6	18.7*	nt	nt	nt	12.1*
O=C(N/N=C1\CC(c2ccccc2)Oc2ccccc21)c1cccnc1 (configuration not stated)	-2.0	-1.3	12.2*	2.1	-1.1	-0.5	-0.4
SMILES	ssDAF-12 act	DAX1 inh-1	Wee1 degr inh	hgDAF12 agonist	hcDAF-12 act	DAX1 inh-2	Wee1 stab conf
CCc1cccc2c(C(=S)N3CCCC3)c[nH]c12	-1.0	-1.3	14.3*	0.0	-0.7	0.0	1.1
COC(=O)CNC(=O)C12CC3CC(C1)CC(c1ccc(C)cc1)(C3)C2	-1.5	-0.8	-0.1	-3.2	-1.3	0.4	nt
COc1cc(OC)c(NS(=O)(=O)c2cc(C(=O)NCCCN3CCOCC3)ccc2C)cc1Cl	-0.8	0.3	nt	-2.0	-1.9	-0.6	nt
Cc1ccc2nsnc2c1NC(=O)c1sc2ccccc2c1Cl	-1.8	-0.4	3.5	0.1	-0.1	-0.4	nt
CN(CCCn1ccc(NC(=O)OCc2ccccc2)nc1=O)CCc1ccccn1	-1.2	1.0	nt	-1.7	-1.0	-1.0	nt
COc1cc(/C=C(\C#N)C(=O)N2CCOCC2)ccc1OCc1ccccc1	-0.1	1.3	1.1	3.0	0.6	0.7	nt
C[C@H](NC(=O)c1cccc([N+](=O)[O-])c1)C(=O)OCC(=O)c1ccccc1Br	-0.7	0.2	nt	0.4	1.4	-0.9	nt
CC(C)C[C@@H](CN)NC(=O)c1nc[nH]c1C(=O)N[C@@H](C)C(=O)CNC[C@H](C)NC(=O)c1nc[nH]c1C(=O)N[C@@H](CC(C)C)C(=O)O	-1.4	0.4	nt	1.4	1.1	0.4	nt
Fc1ccc(CNC2CCN(Cc3ccccc3)CC2)cc1	-0.2	2.3	nt	3.8	-1.1	0.7	nt
CC12CCC(=O)N1C(C(=O)OCC(=O)Nc1ccc(Cl)c(Cl)c1)CS2 (configuration not stated)	-2.3	0.4	20.9*	0.7	-0.6	1.3	-3.0
CC(C)N(Cc1cn(Cc2ccccc2)nn1)S(=O)(=O)c1ccc(F)cc1Br	-0.8	nt	nt	-4.1	-3.3	-0.6	nt
CCC1CCCCN1C(=S)NC1CCCCC1 (configuration not stated)	-1.2	-0.9	13.9*	-3.1	-1.3	-0.1	0.7
COc1ccc(-c2nc(-c3ccc(O)cc3O)cs2)cc1OC	-1.8	-0.3	13.4*	12.3*	-0.4	2.0	1.3
C=CCNC(=O)/C=C/c1c(F)cccc1Cl	-1.0	-0.8	13.4*	5.3	-1.4	0.3	-0.2
CCN(CC)CCOC(=O)C1(c2ccccc2)CCOCC1	-1.0	-0.3	13.9*	-0.8	-1.1	0.3	0.4
C=CCN1C(=O)C(=Cc2ccc3c(c2)CCC3)SC1=S	0.0	0.8	nt	1.0	-1.0	0.3	nt
Cc1ccc(OCCSc2nc(N)cc(N)n2)cc1	-0.3	1.2	11.4*	6.1	-0.1	1.8	0.2
O=C(NCc1ccccc1)C(c1ccco1)N1CCN(c2ccccc2F)CC1 (configuration not stated)	-0.9	nt	nt	-2.0	-1.7	-0.7	nt
CC(=O)CCC1CC(c2ccc(Cl)cc2)=NO1 (configuration not stated)	-1.0	-0.3	nt	1.2	2.4	0.5	nt
O=C(Nc1ccccn1)c1cccc(S(=O)(=O)N2CCOCC2)c1	-1.0	1.5	-0.8	-0.5	-0.7	0.7	nt
